Here are results for 40 targets from the supplement of paper PMC12819154, “High-throughput peptide-centric local stability assay extends protein–ligand identification to membrane proteins, tissues and bacteria” (Nature Structural & Molecular Biology, 2025).
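Further: lysate desalted by size exclusion to strip endogenous ATP, peptide intensities built from DIA-NN precursor signals, and peptides missing any value discarded before comparison.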

UniProt P37344, sequence (P37344 whole entry): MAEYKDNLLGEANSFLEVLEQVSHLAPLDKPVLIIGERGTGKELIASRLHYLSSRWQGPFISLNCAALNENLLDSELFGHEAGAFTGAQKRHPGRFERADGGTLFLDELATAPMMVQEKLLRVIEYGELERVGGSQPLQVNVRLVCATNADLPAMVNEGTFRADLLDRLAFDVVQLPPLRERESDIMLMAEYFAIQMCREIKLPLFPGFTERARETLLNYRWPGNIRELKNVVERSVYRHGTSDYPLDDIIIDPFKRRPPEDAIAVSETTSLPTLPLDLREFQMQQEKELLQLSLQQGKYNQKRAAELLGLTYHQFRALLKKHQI
UniProt P76196, sequence (P76196 whole entry): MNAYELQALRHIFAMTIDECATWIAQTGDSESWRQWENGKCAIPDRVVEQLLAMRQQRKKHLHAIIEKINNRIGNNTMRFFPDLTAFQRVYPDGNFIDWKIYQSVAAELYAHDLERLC
UniProt P15373, sequence (P15373 whole entry): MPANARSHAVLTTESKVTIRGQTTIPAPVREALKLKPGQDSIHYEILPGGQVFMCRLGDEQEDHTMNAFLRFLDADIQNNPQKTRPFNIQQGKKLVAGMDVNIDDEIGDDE
UniProt P03841, sequence (P03841 whole entry): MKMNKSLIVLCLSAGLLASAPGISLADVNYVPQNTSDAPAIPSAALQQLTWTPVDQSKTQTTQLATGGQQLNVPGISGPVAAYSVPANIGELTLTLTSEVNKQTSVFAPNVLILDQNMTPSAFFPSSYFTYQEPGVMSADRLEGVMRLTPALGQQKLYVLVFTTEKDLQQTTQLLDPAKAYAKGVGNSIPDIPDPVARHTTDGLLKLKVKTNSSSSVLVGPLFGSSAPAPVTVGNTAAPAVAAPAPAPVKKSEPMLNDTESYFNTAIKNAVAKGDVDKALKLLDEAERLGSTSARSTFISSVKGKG
UniProt P39099, sequence (P39099 whole entry): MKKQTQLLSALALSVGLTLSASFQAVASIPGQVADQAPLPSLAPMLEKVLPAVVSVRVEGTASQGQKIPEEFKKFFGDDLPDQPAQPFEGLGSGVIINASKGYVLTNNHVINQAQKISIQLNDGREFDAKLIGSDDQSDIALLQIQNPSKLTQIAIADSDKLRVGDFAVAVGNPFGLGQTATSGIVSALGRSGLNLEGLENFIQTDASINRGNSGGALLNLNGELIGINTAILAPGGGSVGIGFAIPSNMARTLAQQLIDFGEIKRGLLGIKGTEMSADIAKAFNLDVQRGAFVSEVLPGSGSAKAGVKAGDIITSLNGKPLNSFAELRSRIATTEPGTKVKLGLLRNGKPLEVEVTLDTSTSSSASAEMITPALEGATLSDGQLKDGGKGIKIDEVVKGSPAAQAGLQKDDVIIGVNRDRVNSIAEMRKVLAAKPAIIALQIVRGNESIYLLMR
UniProt P15047, sequence (P15047 whole entry): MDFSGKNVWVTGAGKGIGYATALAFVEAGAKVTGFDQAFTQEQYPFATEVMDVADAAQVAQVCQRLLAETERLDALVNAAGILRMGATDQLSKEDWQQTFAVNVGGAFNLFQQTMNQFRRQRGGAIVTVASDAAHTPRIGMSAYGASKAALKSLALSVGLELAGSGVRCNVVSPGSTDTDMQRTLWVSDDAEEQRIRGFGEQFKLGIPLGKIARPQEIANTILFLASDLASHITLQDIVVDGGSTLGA
UniProt P77293, sequence (P77293 whole entry): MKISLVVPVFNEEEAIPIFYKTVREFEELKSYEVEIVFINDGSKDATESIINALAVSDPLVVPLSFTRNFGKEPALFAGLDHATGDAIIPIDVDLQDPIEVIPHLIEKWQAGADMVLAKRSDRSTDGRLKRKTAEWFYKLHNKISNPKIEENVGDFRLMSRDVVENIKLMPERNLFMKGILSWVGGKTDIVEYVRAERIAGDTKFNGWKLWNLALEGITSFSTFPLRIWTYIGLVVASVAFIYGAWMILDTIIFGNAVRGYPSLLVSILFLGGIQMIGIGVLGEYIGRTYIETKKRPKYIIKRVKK
UniProt P0AAG8, sequence (P0AAG8 whole entry): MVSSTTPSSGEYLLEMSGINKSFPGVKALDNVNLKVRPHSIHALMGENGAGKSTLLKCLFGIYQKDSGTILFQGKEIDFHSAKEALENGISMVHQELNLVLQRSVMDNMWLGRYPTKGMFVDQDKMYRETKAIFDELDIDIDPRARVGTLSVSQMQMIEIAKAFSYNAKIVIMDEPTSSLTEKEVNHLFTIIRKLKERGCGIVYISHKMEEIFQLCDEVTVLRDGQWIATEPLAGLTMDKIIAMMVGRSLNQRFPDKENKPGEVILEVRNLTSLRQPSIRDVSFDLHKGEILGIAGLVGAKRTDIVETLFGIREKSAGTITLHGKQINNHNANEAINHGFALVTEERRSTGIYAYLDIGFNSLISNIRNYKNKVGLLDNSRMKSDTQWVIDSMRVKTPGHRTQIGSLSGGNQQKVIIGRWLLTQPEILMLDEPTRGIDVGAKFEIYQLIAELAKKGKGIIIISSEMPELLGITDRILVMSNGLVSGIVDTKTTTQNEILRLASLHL
UniProt P0DPP7, sequence (P0DPP7 whole entry): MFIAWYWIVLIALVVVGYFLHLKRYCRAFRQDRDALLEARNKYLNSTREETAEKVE
UniProt P76556, sequence (P76556 whole entry): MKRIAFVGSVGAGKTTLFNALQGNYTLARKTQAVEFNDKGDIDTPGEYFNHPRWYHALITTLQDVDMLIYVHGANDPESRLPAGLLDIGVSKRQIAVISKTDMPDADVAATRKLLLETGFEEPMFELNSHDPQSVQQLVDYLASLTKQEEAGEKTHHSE
UniProt P76330, sequence (P76330 whole entry): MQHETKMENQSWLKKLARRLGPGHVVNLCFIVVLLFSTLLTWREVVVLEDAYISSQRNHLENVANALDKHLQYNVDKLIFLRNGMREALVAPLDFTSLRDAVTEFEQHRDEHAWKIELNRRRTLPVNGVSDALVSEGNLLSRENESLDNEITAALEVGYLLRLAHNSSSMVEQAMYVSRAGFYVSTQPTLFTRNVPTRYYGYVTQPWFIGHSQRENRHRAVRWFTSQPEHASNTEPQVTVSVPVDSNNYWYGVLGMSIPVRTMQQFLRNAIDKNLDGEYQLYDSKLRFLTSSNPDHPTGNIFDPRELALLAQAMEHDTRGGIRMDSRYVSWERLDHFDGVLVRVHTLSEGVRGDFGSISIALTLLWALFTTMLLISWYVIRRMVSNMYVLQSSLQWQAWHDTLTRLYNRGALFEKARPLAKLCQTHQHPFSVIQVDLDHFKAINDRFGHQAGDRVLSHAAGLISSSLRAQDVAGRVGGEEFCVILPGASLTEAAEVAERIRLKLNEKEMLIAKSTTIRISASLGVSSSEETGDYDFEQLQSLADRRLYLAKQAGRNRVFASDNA
UniProt P0A7Y8, sequence (P0A7Y8 whole entry): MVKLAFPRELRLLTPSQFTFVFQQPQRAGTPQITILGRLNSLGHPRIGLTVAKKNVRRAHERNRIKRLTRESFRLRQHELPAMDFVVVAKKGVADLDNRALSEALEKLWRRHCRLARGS
UniProt P0AFU4, sequence (P0AFU4 whole entry): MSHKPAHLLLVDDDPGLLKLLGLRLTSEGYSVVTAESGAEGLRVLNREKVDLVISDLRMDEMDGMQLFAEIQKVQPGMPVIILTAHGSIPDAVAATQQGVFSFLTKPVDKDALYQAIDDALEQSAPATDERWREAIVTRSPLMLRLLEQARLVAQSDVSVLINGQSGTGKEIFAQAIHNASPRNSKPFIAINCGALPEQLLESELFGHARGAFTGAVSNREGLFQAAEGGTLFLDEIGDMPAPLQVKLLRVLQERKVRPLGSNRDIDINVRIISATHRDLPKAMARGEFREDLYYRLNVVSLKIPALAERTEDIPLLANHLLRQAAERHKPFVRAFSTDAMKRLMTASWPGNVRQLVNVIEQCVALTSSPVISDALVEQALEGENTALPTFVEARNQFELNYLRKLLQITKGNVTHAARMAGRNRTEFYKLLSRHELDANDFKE
UniProt P24230, sequence (P24230 whole entry): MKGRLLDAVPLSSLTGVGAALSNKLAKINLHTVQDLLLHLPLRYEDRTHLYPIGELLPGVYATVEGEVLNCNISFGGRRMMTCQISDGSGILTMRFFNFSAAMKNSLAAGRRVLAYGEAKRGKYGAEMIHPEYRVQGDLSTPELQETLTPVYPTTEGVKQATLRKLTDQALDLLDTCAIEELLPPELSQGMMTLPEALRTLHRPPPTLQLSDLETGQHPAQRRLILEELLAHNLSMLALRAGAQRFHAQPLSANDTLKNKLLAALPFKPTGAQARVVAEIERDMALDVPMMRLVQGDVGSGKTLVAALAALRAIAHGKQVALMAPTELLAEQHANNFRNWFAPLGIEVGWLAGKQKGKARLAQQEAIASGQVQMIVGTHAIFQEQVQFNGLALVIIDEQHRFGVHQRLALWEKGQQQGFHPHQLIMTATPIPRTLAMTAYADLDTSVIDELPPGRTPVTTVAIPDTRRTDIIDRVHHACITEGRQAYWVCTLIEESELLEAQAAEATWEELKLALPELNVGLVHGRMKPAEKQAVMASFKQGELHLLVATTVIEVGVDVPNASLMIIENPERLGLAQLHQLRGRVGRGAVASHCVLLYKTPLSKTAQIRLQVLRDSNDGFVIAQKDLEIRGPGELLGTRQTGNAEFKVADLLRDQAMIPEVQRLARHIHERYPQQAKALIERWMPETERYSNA
UniProt P31142, sequence (P31142 whole entry): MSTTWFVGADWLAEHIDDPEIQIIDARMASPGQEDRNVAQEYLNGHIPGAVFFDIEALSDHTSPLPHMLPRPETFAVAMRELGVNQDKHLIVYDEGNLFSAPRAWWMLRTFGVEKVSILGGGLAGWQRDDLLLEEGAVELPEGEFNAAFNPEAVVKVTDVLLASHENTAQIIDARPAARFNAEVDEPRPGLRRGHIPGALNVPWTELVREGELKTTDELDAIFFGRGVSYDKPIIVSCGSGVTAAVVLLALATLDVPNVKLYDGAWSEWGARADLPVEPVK
UniProt P0AB96, sequence (P0AB96 whole entry): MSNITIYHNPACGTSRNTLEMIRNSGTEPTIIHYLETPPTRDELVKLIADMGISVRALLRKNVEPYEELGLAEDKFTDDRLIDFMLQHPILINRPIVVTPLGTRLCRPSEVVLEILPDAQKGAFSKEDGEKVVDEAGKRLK

Compound in this assay: Nc1ncnc2c1ncn2[C@@H]1O[C@H](COP(=O)(O)OP(=O)(O)OP(=O)(O)O)[C@@H](O)[C@H]1O [adenosine 5'-triphosphate]
The experiment in a line: log2 fold change of tryptic peptide abundance, ligand vs vehicle (limited proteolysis) (log2 ratio); higher = more trypsin-susceptible (destabilized). The following applies: ligand concentration: 5 mM; sample: E. coli desalted lysate; replicate design: treated before aliquoting. The procedure:
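HT-PELSA: desalted E. coli K-12 BW25113 lysate (with 12 mM MgCl2) incubated with 5 mM ATP (pH 7) or water for 30 min at 25 C, then a 4 min trypsin pulse at 22 C. Peptides were quantified by DIA-MS (4 replicates). Value is the peptide log2 fold change (treated/control); negative = stabilized. Scale: negative = ligand-stabilized region.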
With “UniProt P39099 (peptide sequence: SRIATTEPGTK, peptide start residue: 330)”, the log2 fold change was 0.877.

For “UniProt P64636 (peptide sequence: EDTIPFLEALK, peptide start residue: 96)”, the log2 fold change was determined as 0.412.

For the target “UniProt P77300 (peptide sequence: STLHSLLK, peptide start residue: 38)”, the log2 fold change is -0.881.

With “UniProt P00363 (peptide sequence: VSQAFWHEWR, peptide start residue: 291)”, the log2 fold change was -0.722.

On to “UniProt P0AAG8 (peptide sequence: TQIGSLSGGNQQK, peptide start residue: 402)”, for which the log2 fold change was found to be 0.32.

With “UniProt P02359 (peptide sequence: FVNILMVDGK, peptide start residue: 26)”, the log2 fold change amounted to 0.921.

As for “UniProt P76558 (peptide sequence: TNLFMKPIFSQAR, peptide start residue: 427)”, the log2 fold change turned out to be 0.538.

On to “UniProt P33940 (peptide sequence: EYYPQAK, peptide start residue: 403)”, for which the log2 fold change is -1.61.

With “UniProt P0AFU4 (peptide sequence: LMTASWPGNVR, peptide start residue: 344)”, the log2 fold change was -1.31.

Take “UniProt P00914 (peptide sequence: LSASLATGGLSPR, peptide start residue: 238)”: the log2 fold change is -0.871.

Take “UniProt P77293 (peptide sequence: GILSWVGGK, peptide start residue: 179)”: the log2 fold change was -0.543.

As to “UniProt P0DPP7 (peptide sequence: NKYLNSTR, peptide start residue: 41)”, the log2 fold change is 0.633.

“UniProt P36771 (peptide sequence: AGLGVTARPVEMMSPDLR, peptide start residue: 231)”: the log2 fold change is 0.543.

“UniProt P76268 (peptide sequence: ALQNVDLIR, peptide start residue: 83)”: the log2 fold change came to 0.371.

As to “UniProt P0A7Y8 (peptide sequence: KGVADLDNR, peptide start residue: 91)”, the log2 fold change was 0.915.

In the case of “UniProt P04825 (peptide sequence: GLENLSGDLYEK, peptide start residue: 853)”, the log2 fold change is -0.937.

“UniProt P03841 (peptide sequence: STFISSVKGKG, peptide start residue: 296)”: the log2 fold change is 0.922.

Take “UniProt P0AC00 (peptide sequence: RYYGGLVEY, peptide start residue: 332)”: the log2 fold change is -0.478.

Take “UniProt P24230 (peptide sequence: TLVAALAALR, peptide start residue: 303)”: the log2 fold change was -1.21.

“UniProt P76330 (peptide sequence: FGHQAGDR, peptide start residue: 447)”: the log2 fold change is -3.47.

Take “UniProt P23839 (peptide sequence: YLETYFRLPEQFR, peptide start residue: 31)”: the log2 fold change came out at 0.91.

“UniProt P00490 (peptide sequence: QCNPALAALLDK, peptide start residue: 460)”: the log2 fold change turned out to be 1.07.

As for “UniProt P76556 (peptide sequence: IAFVGSVGAGK, peptide start residue: 4)”, the log2 fold change is -0.693.

Turning to “UniProt P39399 (peptide sequence: AAGVSPVVVR, peptide start residue: 118)”, the log2 fold change worked out at 0.3.

Turning to “UniProt P15373 (peptide sequence: SHAVLTTESK, peptide start residue: 7)”, the log2 fold change was -0.194.

With “UniProt P0AFU8 (peptide sequence: FSDEIGGHLMSGHIMTTAEVAK, peptide start residue: 90)”, the log2 fold change came out at 0.559.

With “UniProt P24188 (peptide sequence: NHYEYEVGHFENALEIPADTFR, peptide start residue: 157)”, the log2 fold change came to 0.32.

As to “UniProt P39407 (peptide sequence: EFFDPLR, peptide start residue: 90)”, the log2 fold change was 0.583.

In the case of “UniProt P28904 (peptide sequence: LDVVNLISKDPR, peptide start residue: 199)”, the log2 fold change is -0.478.

“UniProt P0AB96 (peptide sequence: LCRPSEVVLEILPDAQK, peptide start residue: 105)”: the log2 fold change came out at 0.492.

For the target “UniProt P78067 (peptide sequence: WGHAGSDSTHMEDFHNPDGTMR, peptide start residue: 340)”, the log2 fold change is -0.858.

With “UniProt P37344 (peptide sequence: ETLLNYR, peptide start residue: 215)”, the log2 fold change is -1.98.

In the case of “UniProt P76196 (peptide sequence: VVEQLLAMR, peptide start residue: 47)”, the log2 fold change was -0.864.

As to “UniProt P15047 (peptide sequence: IGMSAYGASK, peptide start residue: 139)”, the log2 fold change was -1.47.

For “UniProt P39359 (peptide sequence: EGDLATAATLNKK, peptide start residue: 229)”, the log2 fold change was -1.33.

With “UniProt P13518 (peptide sequence: LYQKPAVTR, peptide start residue: 414)”, the log2 fold change came out at 0.793.

Regarding “UniProt P00579 (peptide sequence: EPTPEELAER, peptide start residue: 477)”, the log2 fold change was found to be 0.829.

On to “UniProt P31142 (peptide sequence: GHIPGALNVPWTELVR, peptide start residue: 194)”, for which the log2 fold change was -0.763.

Regarding “UniProt P08142 (peptide sequence: KRFTGAEFIVHFLEQQGIK, peptide start residue: 11)”, the log2 fold change amounted to 1.49.

“UniProt P0AAB8 (peptide sequence: EQCDLLVCGHHHSFINR, peptide start residue: 102)”: the log2 fold change is -0.697.
